system: VDR:RXRa (NR concentration 270 nM, RXRa partner concentration 90 nM); assay: PBM binding z-score (relative to random genomic background probes); higher = stronger binding; sequences stand for … in GC…GCGATTGACAGCGTAGAATGAAGG
Description: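 Protein-binding microarray (Agilent 4x180K custom design, double-stranded 60-nt probes: 5' GC cap, 34-nt variable region, 24-nt constant primer region; full probe sequence given). Purified or IVT nuclear receptor:RXRα heterodimers (3:1 NR:RXRα, mostly 270:90 nM) or homodimers were incubated for 1 h in PBS with 2% milk and no ligand, then detected with Alexa488 antibodies. Fluorescence from o1-orientation probes (~5 replicates averaged) was converted to z-scores against 500 random hg19 background probes. Variable regions are seed direct-repeat (DR0–DR5) sites, all their single-nucleotide variants and half-site ablations.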

Sequence | PBM binding z-score
ACAGACAGGTGAGTGAAGGTAACTCTGCTGGACG | -0.344
GCTTGTTGGTCAGTAAAAGGTCACACACCGGTCG | 3.86
CAGCCTAGGTCTGGGCCAGTATAGGAGGAACGTT | -0.828
ATCTCTAGGTAAAGTCCAGTGAAAGATCGATAGA | -0.12
ACTTACGGGTCAACGAGGTTATAGGACGCGTATA | 7.69
CGTCCAAGGTCAATGCTCGGTCAGTGAAAGCATT | 4.21
CCTGCTAGGTCAATGGTCAGATAAAGCAGCTCGC | 0.927
ATATGTAGGTTAGCTGGGGTCATTGAGACTAGGC | 5.95
CCGACTGGGGCAAAGGTTACTATACTCAGTACGA | 1.12
TCTGCTAGGTCAAGGATGGTCAGCTAATCTGCTA | 1.18
CGAACGCGGGCATGAGTTGATAGCAAATGCCGAT | -0.376
ATCGAAAGGCCGACGAGGTGAGTATACACCGTTT | 0.176
TTACCAACGTGAAAGGTCGTTGATGCACGCCTTG | 1.74
CGTCCAAGGTCACTGCTAGGTCAGTGAAAGCATT | 5.09
GCAATTAGTTGAAAGGGCAACCGAATGATTCTCG | 0.238
CGTCCAAGGTCATAGGAGGTCAGTTAAGACAGAT | 6.3
TTACCAAGGAGAGCTGAGGTCGTTGATCCAACTC | 1.15
AGGCAAAGTTCATCTAGGTAACGTAAGATATGCT | 4.86
GGAACGAGGGCCAAGTTGATAGCATCTGTCGACG | -0.379
TCATATAGGTAAAAGGTGAAAGTCGGTGTGGTAA | 1.82

Sequence | PBM binding z-score
GCTTACGGGTCAAAGGTTATAGCTTGAATAGAAT | 5.25
GCTCGGCGGACAAGGTCAGAGCTTTGTCCGTAGA | 0.376
TTACCAAGGTGGGCTGAGGTCGTTGATCCAACTC | 2.6
TCTTGTAGATCAAGCACGTTAAGAAAGCCTGAGT | 0.187
CCGACTGGGGCAAGGATACCATAACGCACAGCCA | -0.596
ACAGACAGGTGAGTGGAGGTAACTCAGCTGGACG | -0.0789
GTGACTGGGGCATCAGCAGGTTACCATAACTTAA | 0.163
TCTCGGAGGACACTAAGGTCAGAGCTTTCCAGAG | 3.31
TAGCCTAGGTCATACGGGCCAGTATAGTGTCGGC | 3.08
AGAATGAGGTTATACGGAGATCAGGGAAGAAAGT | 1.56
TAGCCTAGGTCATTCAGGGGCCAGTATAGAAAGC | 3.26
ATCGAAAGGTCGACGAGGTGACTATACACCGTTT | 5.95
CCAACTAGGTCAAGGACAGTGAATCTCCGCACGC | 1.16
ATCTCTAGGTGAGACTCAGTTCAGTGAAGAACGC | 0.863
ATACCAACGTGATCGTGAGGTCGTTGATACTAAC | 1.8
GCTAGTTGGACAGTAAAAGGTCACACACCGGTCG | 3.84
GGAACGAGGGCAAGTTGATAGTAGAGTTTGATGG | 1.34
ATCTCTAGGTAAAAAGTTCAGTGAAAGAGAGGAC | 1.39
AGTCAAACTTCATCTAGGTAACGTAAGATATGCT | -0.0435
CAAACTAGGTCACCGGAAGGACAAAGTCCGCATG | 3.49
